This note sets out measurements from PubChem BioAssay (NCI).

Compounds without any hit were thinned out: in the full panel of roughly 79,000, 15% have a hit. Values without a mark were called inactive. The source made the active and inactive calls. No stated cut-off is given here; in the data, active means growth inhibition above about 70%; inactive means the rest.

The nature of assay [1]: NCI Yeast Anticancer Drug Screen. Data for the rad50 strain (AID 155).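 Further: 0% = growth of vehicle-only cultures of the same strain.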 As to conditions: S. cerevisiae rad50 strain growth inhibition; at 50.0 µM; hits give high values. The method in brief:
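DNA repair mutant yeast, compound exposure, growth read-out; inhibition is taken relative to vehicle.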

The nature of assay [2]: NCI Yeast Anticancer Drug Screen. Data for the mec2-1 strain (AID 157). As to conditions: S. cerevisiae mec2-1 strain, at 50.0 µM, hits give high values. The essentials: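 Mutant yeast (mec2-1) grown with compound; growth inhibition relative to vehicle control reported.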
Assay [3] in a line: NCI Yeast Anticancer Drug Screen. Data for the sgs1 mgt1 strain (AID 161).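 Further: 0% = growth of cultures given vehicle only.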 The conditions noted are these: S. cerevisiae sgs1 mgt1 strain, at 50.0 µM, hits give high values. The essentials: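 Yeast cells carrying a defined DNA-repair defect were exposed to test compounds. Growth inhibition was measured relative to vehicle-treated controls.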
The nature of assay [4]: NCI Yeast Anticancer Drug Screen. Data for the cln2 rad14 strain (AID 165).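 Further: 0% = growth equal to vehicle treated cultures.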 The conditions noted are these: S. cerevisiae cln2 rad14 strain, at 50.0 µM, hits give high values. The essentials: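 Readout is yeast growth inhibition versus vehicle-treated controls, using a strain with cln2 and rad14 alterations exposed to compound.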
Assay [5] is described as follows: NCI Yeast Anticancer Drug Screen. Data for the bub3 strain (AID 167). The conditions noted are these: S. cerevisiae bub3 mutant strain, at 50.0 µM, hits give high values. The essentials:
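In this screen, a yeast mutant lacking normal mitotic checkpoint function is challenged with compound. Relative growth versus vehicle gives the inhibition value.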

The nature of assay [6]: NCI Yeast Anticancer Drug Screen. Data for the mlh1 rad18 strain (AID 175). The conditions noted are these: S. cerevisiae mlh1 rad18 strain growth inhibition; at 50.0 µM; hits give high values. The method in brief: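 Genetically defined yeast (DNA repair-deficient) exposed to compounds; growth inhibition determined relative to vehicle.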

With `Cc1[nH]c(C)c2ccc(=O)ccc12`, the growth inhibition was -51.4% in assay [1]; -8.35% in assay [2]; -16.6% in assay [3]; -58.2% in assay [4]; -2% in assay [5]; -7.65% in assay [6].

In the case of `COc1ccc(Cl)cc1/C=C\C=N\OCC(=O)O`, the growth inhibition in assay [1] is 5.2%; in assay [2], 1.85%; in assay [3] it was 1.05%; in assay [4], -43.6%; in assay [5] it was -5.85%; in assay [6], 7.25%.

Take `CC(=O)NC(CSC1=C2NC(=O)\C=C/C=C/C=C\C(C)C(O)CC(=O)/C(C)=C\CC(O)/C=C/C(C)C(O)C(C)C=C(C)C(=O)c3c(O)c(C)cc(c3C1=O)C2=O)C(=O)O` (stereo not drawn): the growth inhibition in assay [1] is 1.1%; in assay [2], 7.95%; in assay [3], 36.6%; in assay [4], 23.3%; in assay [5], 15.4%; in assay [6], 8.45%.

On to `CC1(C)CCCC/C1=N\Nc1ccc([N+](=O)[O-])cc1[N+](=O)[O-]`, for which the growth inhibition in assay [1] is -29.2%; in assay [2], 5.2%; in assay [3] it was -2.8%; in assay [4], -22.2%; in assay [5], 1.1%; in assay [6], 22.1%.

With `Cc1ccc(N=Nc2ccc([N+](=O)[O-])cc2)c([N+](=O)[O-])c1`, the growth inhibition was 10.9% in assay [1]; -11.2% in assay [2]; -4.5% in assay [3]; 17.4% in assay [4]; 18.4% in assay [5]; -12.6% in assay [6].

As to `Nc1cc(S(=O)(=O)O)cc2cccc(S(=O)(=O)O)c12`, the growth inhibition in assay [1] is 7%; in assay [2], -7.7%; in assay [3], 0.35%; in assay [4], -20.6%; in assay [5], 25.2%; in assay [6], 30.8%.

With `CCOC(=O)c1ccc(NC(=O)/C=C/c2ccccc2)cc1`, the growth inhibition in assay [1] is -4.55%; in assay [2], 11.4%; in assay [3] it was 17.4%; in assay [4] it was -24.3%; in assay [5], 30.1%; in assay [6] it was 6.3%.

As to `O=C(O)CCc1nc2c(n1-c1ccccc1)C(=O)c1ccccc1C2=O`, the growth inhibition was 38.2% in assay [1]; 20.5% in assay [2]; 34.6% in assay [3]; 34.3% in assay [4]; 37.6% in assay [5]; 34.2% in assay [6].

On to `COC(=O)C1C(O)C(C)C(O)OC1C(C)C(O)C(C)/C=C\C=C(/C)C(=O)Nc1c(C)c(OC(C)=O)c2c(c1O)C(=O)C(C)=C1OCOC(/C(C)=C/C(C)=O)=C12` (stereo not drawn), for which the growth inhibition in assay [1] is 14.6%; in assay [2] it was 8.3%; in assay [3], 9.8%; in assay [4] it was 13.4%; in assay [5] it was 14%; in assay [6], 17.6%.

On to `CC(/C=C/C=C(\C)C(=O)O)=C\C=C\C=C(C)\C=C\C=C(/C)C(=O)O`, for which the growth inhibition is -0.8% in assay [1]; -21% in assay [2]; 3.7% in assay [3]; 6.6% in assay [4]; -9.05% in assay [5]; 17.9% in assay [6].

For `O=C(CCN1CCOCC1)c1csc2ccccc12`, the growth inhibition in assay [1] is 27.6%; in assay [2], 36.9%; in assay [3], 12.9%; in assay [4], 14.9%; in assay [5] it was -5.35%; in assay [6], 17.8%.

With `Clc1cc(/C=C/c2ccccc2)c2ccccc2n1`, the growth inhibition in assay [1] was 25.9%; in assay [2], -0.05%; in assay [3] it was 12.6%; in assay [4] it was -7.5%; in assay [5], -4.65%; in assay [6], 22.3%.

Regarding `CCOC(=O)C(C#N)S(C)(=O)=O` (stereo not drawn), the growth inhibition is 4.55% in assay [1]; -6.55% in assay [2]; 1.9% in assay [3]; -35.3% in assay [4]; -12.1% in assay [5]; -1.6% in assay [6].

Turning to `COC(=O)c1cc2ccccc2c2c3c(ccc12)OCO3`, the growth inhibition in assay [1] was 9.4%; in assay [2], -0.15%; in assay [3], -10.3%; in assay [4] it was -43.6%; in assay [5], -4.05%; in assay [6] it was -14.3%.

Consider `C=C1C(=O)[C@@]23CC[C@@H]4[C@@]5(C)CCC[C@@]4(OC5=O)C2(C)CC[C@]1(OC)C3` (stereo partly drawn), for which the growth inhibition in assay [1] is 87.2% (active); in assay [2] it was 92.5% (active); in assay [3] it was 88.3% (active); in assay [4] it was 88.5% (active); in assay [5], 88.4% (active); in assay [6], 90.7% (active).

Turning to `CCCCC(=O)/C=C/c1ccccc1`, the growth inhibition in assay [1] is 12.3%; in assay [2], -8.15%; in assay [3], -3.95%; in assay [4], -46.5%; in assay [5], -6.6%; in assay [6], -3.4%.

`CSC(=Nc1ccc([N+](=O)[O-])cc1C#N)NC(=O)c1ccccc1`: the growth inhibition in assay [1] was -28.2%; in assay [2], -19.9%; in assay [3] it was -29.1%; in assay [4] it was -15.1%; in assay [5] it was -16.8%; in assay [6], 9.55%.

Regarding `COc1ccc(N=Nc2c(C)c(C#N)c(=S)n(C3OC(CO)C(O)C(O)C3O)c2-c2ccccc2)cc1` (stereo not drawn), the growth inhibition in assay [1] is 0.55%; in assay [2], 2.85%; in assay [3], 20.1%; in assay [4] it was 10.7%; in assay [5], 11.8%; in assay [6] it was 23.9%.

For `CN(C)C12CCC(c3ccccc31)c1ccccc12`, the growth inhibition in assay [1] was 29.8%; in assay [2], 20.8%; in assay [3], 27.4%; in assay [4], 8.6%; in assay [5], 36.5%; in assay [6] it was 4.25%.

For `CC1=NN(C(=O)c2cccnc2)C(=O)C1N=Nc1ccc(S(=O)(=O)N=C(N)N)cc1` (stereo not drawn), the growth inhibition in assay [1] was 4.8%; in assay [2], -14.6%; in assay [3] it was -12.4%; in assay [4], -6.5%; in assay [5] it was 0%; in assay [6] it was -21.9%.

For the compound `CCC(CC)C1CC[N-]CC1.CCC(CC)C1CC[N-]CC1.CCC(CC)C1CC[N-]CC1.CCC(CC)C1CC[N-]CC1.N#C[S-].N#C[S-].[Co]`, the growth inhibition in assay [1] was 16.4%; in assay [2], 15.1%; in assay [3] it was 3.1%; in assay [4], 13.8%; in assay [5], 19.4%; in assay [6], 29.7%.

For the compound `NC(=O)N=Nc1ccc(Br)cc1`, the growth inhibition in assay [1] was 9.8%; in assay [2], 7.05%; in assay [3] it was -7.85%; in assay [4], -11.7%; in assay [5], -3.55%; in assay [6], 18.3%.

As to `COC(=O)/C(C)=C/C=C/C(OC)C(OC(N)=O)/C(C)=C/C(C)C(O)C(CC(C)CC1=C(N)C(=O)C=C(N)C1=O)OC` (stereo not drawn), the growth inhibition in assay [1] is 9.4%; in assay [2] it was 10.3%; in assay [3] it was -6.8%; in assay [4] it was 46.9%; in assay [5] it was 5.9%; in assay [6], -18%.
